# Measurements reported in the supplement of paper PMC9254222.
# Whole data set: some 1,100 compounds, median “Renilla luciferase signal (cell health) relative to plate median” near 0.97, cut for the highest 2% near 1.6. Shown is part of a subset that was picked to be rich in the highest values.
# Test system: HEK293T (UBE3A T485A transfected, BAR Wnt reporter)
# Experiment: Renilla luciferase signal (cell health) relative to plate median (fold (linear ratio)); higher = higher Renilla signal
# Conditions: 24 h
# Summary of the method: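 HEK293T cells carrying a transfected BAR firefly luciferase Wnt reporter, TK-Renilla and an expression plasmid were exposed to chemicals at 0.01–100 uM for 24 h, with dosing four hours after transfection. Readout used Dual-Glo luciferase. The firefly/Renilla ratio defined Wnt activity and raw Renilla defined cell health, each median-centred per plate. Figures are means of four biological replicates.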
Compound,Renilla luciferase signal (concentration: 0.01 uM),Renilla luciferase signal (concentration: 0.1 uM),Renilla luciferase signal (concentration: 1 uM),Renilla luciferase signal (concentration: 10 uM),Renilla luciferase signal (concentration: 100 uM)
C=CC1(C)OC(=O)N(c2cc(Cl)cc(Cl)c2)C1=O (configuration not stated) [Vinclozolin],1.03,0.904,1.09,1.28,2.37
c1ccc(OP(Oc2ccccc2)Oc2ccccc2)cc1 [Triphenyl phosphite],,1.06,1.18,1.24,1.16
OC(c1ccc(Cl)cc1)(c1cncnc1)c1ccccc1Cl (stereo not drawn) [Fenarimol],1.21,0.875,0.953,0.942,0.199
"O=C(O)COc1ccc(Cl)cc1Cl [2,4-Dichlorophenoxyacetic acid]",1.31,1,0.995,1.02,1.69
CCCCN(CC)c1c([N+](=O)[O-])cc(C(F)(F)F)cc1[N+](=O)[O-] [Benfluralin],1.12,0.838,0.99,0.917,1.31
O=[N+]([O-])c1ccccc1 [Nitrobenzene],,0.931,0.977,0.817,0.932
COc1ccc(-c2ccccc2)cc1NNC(=O)OC(C)C [Bifenazate],1.24,1.21,1.11,1.06,0.851
CCCCC(CC)COC(=O)c1ccc(C(=O)OCC(CC)CCCC)c(C(=O)OCC(CC)CCCC)c1 (configuration not stated) [Tris(2-ethylhexyl) trimellitate],,0.879,0.991,0.972,1.2
O=C(O)C(F)(F)C(F)(F)C(F)(F)C(F)(F)C(F)(F)C(F)(F)C(F)(F)F,0.983,0.781,0.834,0.9,1.9
CCC[CH2][Sn]([Cl])([CH2]CCC)[CH2]CCC [Tributyltin chloride],,0.598,0.574,0.235,0.0217
O=C(O)c1cc(Oc2ccc(C(F)(F)F)cc2Cl)ccc1[N+](=O)[O-] [Acifluorfen],1.17,1.25,0.942,1.02,1.67
Nc1c(Cl)c(F)nc(OCC(=O)O)c1Cl [Fluroxypyr],1.01,1.05,0.92,1.02,1.09
CCC(=O)O[C@H]1CC[C@H]2[C@@H]3CCC4=CC(=O)CC[C@]4(C)[C@H]3CC[C@]12C [Testosterone propionate],,0.869,0.772,0.878,1.11
CCC1(c2ccccc2)C(=O)N=C([O-])NC1=O.[Na+] (stereo not drawn) [Phenobarbital sodium],,0.831,0.817,0.777,0.914
CCSC(=O)N(CC)C1CCCCC1 [Cycloate],0.797,0.996,0.924,1.01,1.15
COC(=O)NC(=S)Nc1ccccc1NC(=S)NC(=O)OC [Thiophanate-methyl],1.37,0.913,1,1.01,0.274
CCC(C)C1OC2(C=CC1C)CC1CC(CC=C(C)C(OC3CC(OC)C(OC4CC(OC)C([NH2+]C)C(C)O4)C(C)O3)C(C)C=CC=C3COC4C(O)C(C)=CC(C(=O)O1)C34O)O2.O=C([O-])c1ccccc1 (configuration not stated) [Emamectin benzoate],1.02,1.08,0.877,0.0929,0.0231
CCC(=O)C(CC(C)N(C)C)(c1ccccc1)c1ccccc1.Cl (configuration not stated) [Methadone hydrochloride],,1.01,1.01,1.07,0.142
O=C(Nc1ccc2[nH]ccc2c1)c1cc2cc(F)ccc2n1Cc1cccc(F)c1,,1.07,1.02,0.543,0.0428
"Cc1cccc(C)c1N [2,6-Dimethylaniline]",,0.815,0.773,0.833,0.897
CCNc1nc(Cl)nc(NC(C)C)n1 [Atrazine],0.72,0.693,0.877,0.729,1.18

Compound,Renilla luciferase signal (concentration: 0.01 uM),Renilla luciferase signal (concentration: 0.1 uM),Renilla luciferase signal (concentration: 1 uM),Renilla luciferase signal (concentration: 10 uM),Renilla luciferase signal (concentration: 100 uM)
CN/C(=N\[N+](=O)[O-])NCc1cnc(Cl)s1 [Clothianidin],0.978,0.964,0.897,1.05,1.48
CC(C)CCCCCCCOC(=O)c1ccccc1C(=O)OCCCCCCCC(C)C,,1.21,1.01,1.1,1.26
Nc1cc(Cl)cc(C(=O)O)c1Cl [Chloramben],,1.02,1.02,1.18,1.64
CCCCC(CC)COC(=O)c1ccccc1C(=O)OCC(CC)CCCC (configuration not stated) [Di(2-ethylhexyl) phthalate],1.26,1.13,1.01,1.11,0.496
CC1(c2ccc(Oc3ccccc3)cc2)OC(=O)N(Nc2ccccc2)C1=O (configuration not stated) [Famoxadone],1.07,1.08,1.07,0.383,1.15
Cc1nn(-c2cc(NS(C)(=O)=O)c(Cl)cc2Cl)c(=O)n1C(F)F [Sulfentrazone],1.01,1.05,0.889,1.04,1.21
CSC(C)(C)C=NO [Aldicarb oxime],,1.13,1.06,1.24,1.09
CNC(=O)Oc1ccccc1OC(C)C [Propoxur],0.908,0.899,0.869,0.843,1.18
NS(=O)(=O)C(F)(F)C(F)(F)C(F)(F)C(F)(F)C(F)(F)C(F)(F)C(F)(F)C(F)(F)F,,0.448,0.567,0.447,0.0943
COP(=O)(OC)OC=C(Cl)Cl [Dichlorvos],1.12,0.778,0.818,0.853,0.717
Oc1ccccc1-c1ccccc1 [2-Phenylphenol],1.08,1.08,0.948,1.01,0.987
CC(C)(C)c1ccc(CSc2cnn(C(C)(C)C)c(=O)c2Cl)cc1 [Pyridaben],1.05,0.947,0.477,0.233,0.172
O=C(O)CCCOc1ccc(Cl)cc1Cl,1.02,0.895,0.898,0.957,1.44
CCOP(=O)(SC(C)CC)N1CCSC1=O (configuration not stated) [Fosthiazate],1.08,1.07,1.19,1.21,1.7
OCCCBr [3-Bromo-1-propanol],,0.865,0.896,0.988,0.976
CCNc1nc(NC(C)C)nc(SC)n1 [Ametryn],0.34,0.318,0.3,0.543,1.78
COc1cc(C=O)cc2c1[C@H](COC(N)=O)[C@]1(OC(C)=O)ON2C[C@H]2[C@@H]1N2C(C)=O,,0.566,0.0435,0.0233,0.0248
"Nc1ccc(Cc2ccc(N)cc2)cc1 [4,4'-Methylenedianiline]",,0.803,0.812,0.825,0.725
"Cc1cc(Cc2ccc(N)c(C)c2)ccc1N [4,4'-Methylenebis(2-methylaniline)]",,1.07,1.1,0.902,0.647
CNC(=O)/C=C(\C)OP(=O)(OC)OC [Monocrotophos],0.824,0.815,0.785,0.826,1.45
CCC(C)c1ccc(O)cc1 (configuration not stated) [4-(Butan-2-yl)phenol],,1.03,1.04,0.967,1.21

Compound,Renilla luciferase signal (concentration: 0.01 uM),Renilla luciferase signal (concentration: 0.1 uM),Renilla luciferase signal (concentration: 1 uM),Renilla luciferase signal (concentration: 10 uM),Renilla luciferase signal (concentration: 100 uM)
O=C(O)C(F)(F)C(F)(F)C(F)(F)C(F)(F)C(F)(F)F,,0.973,0.941,0.896,0.93
CCCN(CCC)c1c([N+](=O)[O-])cc(S(N)(=O)=O)cc1[N+](=O)[O-] [Oryzalin],1.08,0.918,0.931,0.876,0.99
"Clc1cccc(Cl)c1Cl [1,2,3-Trichlorobenzene]",,1.21,0.959,1.18,1.43
COc1cccc(C(=O)NN(C(=O)c2cc(C)cc(C)c2)C(C)(C)C)c1C [Methoxyfenozide],1.37,1.1,1.05,1.04,0.685
CCCSP(=O)(OCC)SCCC [Ethoprop],1.13,0.976,1.08,1.1,1.86
CCC(CC)Nc1c([N+](=O)[O-])cc(C)c(C)c1[N+](=O)[O-] [Pendimethalin],0.981,0.996,0.843,1.02,0.801
"Clc1cccc(Cl)c1 [1,3-Dichlorobenzene]",,0.976,1.06,1.08,1.26
"N=C(Nc1ccccc1)Nc1ccccc1 [1,3-Diphenylguanidine]",,1.03,0.989,0.895,0.887
CCCCC(CC)COC(=O)c1ccc(C(=O)OCC(CC)CCCC)cc1 (configuration not stated) [Bis(2-ethylhexyl) terephthalate],,0.974,1.13,1.09,1.28
C[C@@H]1C[C@@H]([C@H](O)CC2CC(=O)NC(=O)C2)C(=O)[C@@H](C)C1 [Cycloheximide],,0.674,0.0448,0.0298,0.0285
CCOC(=O)COc1cc(-c2nn(C)c(OC(F)F)c2Cl)c(F)cc1Cl [Pyraflufen-ethyl],0.786,0.651,0.92,0.846,1.17
Oc1cc(Cl)ccc1Oc1ccc(Cl)cc1Cl [Triclosan],0.941,0.922,0.956,0.911,0.083
CCOC(=O)C(O)(c1ccc(Cl)cc1)c1ccc(Cl)cc1 [Chlorobenzilate],,0.927,0.837,0.929,1.26
CN(C)c1ccc(C(=O)c2ccc(N(C)C)cc2)cc1 [Michler's ketone],,1.09,1.03,0.702,0.267
CN1COCN(Cc2cnc(Cl)s2)C1=N[N+](=O)[O-] [Thiamethoxam],1.14,1.09,1.1,0.959,2.15
"CCN(CC)c1ccccc1 [N,N-Diethylaniline]",,1.07,1.06,1.09,1.47
CN1C2CC(OC(=O)C(CO)c3ccccc3)CC1C1OC12 (configuration not stated) [Scopolamine],0.78,0.722,0.931,0.834,1.62
Cc1cc(Cl)ccc1OCC(=O)O,1.11,1.19,1.09,1.12,1.34
Nc1nc(N)nc(NC2CC2)n1 [Cyromazine],1.1,0.889,0.95,1.05,1.86
CCCCC(CC)COC(=O)CCCCC(=O)OCC(CC)CCCC (configuration not stated) [Di(2-ethylhexyl) adipate],,1.15,1.09,1.28,1.76
COc1cc(OC)nc(Sc2cccc(Cl)c2C(=O)[O-])n1.[Na+] [Pyrithiobac-sodium],1.11,1.16,0.967,1.07,1.69
